Data on five compounds can be found in PubChem BioAssay.

The source made the active and inactive calls.

Assay [1] is described as follows: small molecules captured by biotinylated probe aFSTL3 – biochemical, small-molecule microarray, fluorescence 635/667, stem cell growth factor project, primary screen (AID 1064).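 Also: measures binding of the biotinylated anti-FSTL3 antibody to printed compounds.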 Conditions: higher = more signal.
Assay [2] is described as follows: binders from COS7 lysate, DM2A8 probe, primary screen, torsin A project, cell lysate, small-molecule microarray, fluorescence 635/667 (AID 1065). The note with it: higher = more signal, COS7 lysate expressing mutant human TOR1A.
A short description of assay [3]: small molecules captured by biotinylated probe aFGF2 – biochemical, small-molecule microarray, fluorescence 635/667, stem cell growth factor project, primary screen (AID 1067).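 Also: measures binding of biotinylated aFGF2 protein to printed compounds on slides; z-score merges feature fluorescence and signal-to-noise across triplicate slides.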 The note with it: higher = more signal.
Assay [4] in a line: small molecules captured by biotinylated probe aFGF10 – biochemical, small-molecule microarray, fluorescence 635/667, stem cell growth factor project, primary screen (AID 1071).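 Also: score merges 667 nm spot intensity and signal to noise from triplicate slides.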 The note with it: higher = more signal.
The target of assay [5] is Neurogenic locus notch homolog protein 2 (Homo sapiens) (UniProt Q04721). As to the kind of experiment: small molecules binding Notch2 protein – biochemical, small-molecule microarray, 635 nm fluorescence, stem cell growth factors, primary screen (AID 1073). Conditions: higher = more signal.
The target in assay [6] is Pro-neuregulin-1, membrane-bound isoform (Homo sapiens) (UniProt Q02297). The assay is described as follows: small molecules binding neuregulin-1 protein – biochemical, small-molecule microarray, fluorescence 635/667, psychiatric disease protein project, primary screen (AID 1075).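 Also: score combines 667 nm spot fluorescence with signal to noise.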 Conditions: NRG1 binding, 635 nm fluorescence, higher = more signal.
The test system of assay [7] is Neuregulin-1 EGF-like domain. As to the kind of experiment: small molecules binding NRG1 EGF domain – biochemical, small-molecule microarray, 635 nm fluorescence, primary screen (AID 1081).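 Also: binding of the protein to compounds printed on small-molecule microarray slides.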 The note with it: higher = more signal.
The nature of assay [8]: FRG1 expression reporter modulators in myotubes – cell-based, C2C12 myotubes, firefly/Renilla luciferase, luminescence, FRG1 inhibition for FSHD, primary screen (AID 1084). The note with it: FRG1 promoter luciferase, higher = more signal, called active from +8 up or from −8 down.
Assay [9] can be described thus: small molecules captured by biotinylated probe aFST – biochemical, small-molecule microarray, fluorescence 635/667, stem cell growth factor project, primary screen (AID 1086).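 Also: score merges 667 nm fluorescence with signal-to-noise of each printed compound spot.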 The note with it: higher = more signal.
Assay [10] can be described thus: binders of probe aHhip on microarray, primary screen, stem cell growth factor project, biochemical, small-molecule microarray, fluorescence 635/667 (AID 1087).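 Also: score merges spot fluorescence at 667nm with spot signal to noise ratio.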 The note with it: higher = more signal.
Assay [11] deals with PRMT1 (protein arginine N-methyltransferase 1). As to the kind of experiment: small molecules binding arginine methyltransferase PRMT1 – biochemical, small-molecule microarray, 635 nm fluorescence, primary screen (AID 1088).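 Also: binding of Prmt1 protein to compounds spotted on small-molecule microarray slides.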 The note with it: higher = more signal.
A short description of assay [12]: growth effects on S. cerevisiae YJM789 – YJM789 clinical isolate, OD600, 24 h, basal, primary screen (AID 1089).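 Also: growth of clinical yeast isolate S. cerevisiae YJM 789 seeded 1000 cells per well; test concentration not given here.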 The note with it: higher = more signal, called active from +8 up or from −8 down.
Assay [13] can be described thus: S. pombe growth modifiers, basal conditions – strain 972, OD600, 24 h, no modulator, primary screen (AID 1090).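 Also: basal condition with compound alone and no growth modifier present; test concentration not given here.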 Conditions: S. pombe 972 growth, higher = more signal, called active from +8 up or from −8 down.
A short description of assay [14]: budding yeast growth modifiers under rapamycin – strain BY4716, OD600, 96 h, primary screen (AID 1091). Also: test concentration not given here. The note with it: S. cerevisiae BY4716 + rapamycin, higher = more signal, called active from +8 up or from −8 down.
The target of assay [15] is Torsin-1A-interacting protein 2 (Homo sapiens) (UniProt Q8NFQ8). As to the kind of experiment: small molecules binding lysate-expressed LULL1 – cell lysate, human LULL1 lysate, 635/667 nm fluorescence, primary screen (AID 1092).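 Also: score merges per-feature 667 nm fluorescence with signal-to-noise.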 Conditions: small-molecule microarray, hLULL1 lysate binding, 635 nm fluorescence; higher = more signal.
Assay [16] can be described thus: optical density change of DRC41 E. coli – strain DRC41, OD650, 24 h, E. coli filamentation project, primary screen (AID 1093).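 Also: MC1000 strain lacking acrAB efflux and sulA so SOS filamentation is blocked; test concentration not given here.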 The note with it: E. coli DRC41 growth, higher = more signal, called active from +8 up or from −8 down.
Assay [17] is described as follows: probe aLefty2 binding to arrayed compounds – biochemical, biotinylated probe, 635/667 nm fluorescence, primary screen (AID 1094).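 Also: score merges spot fluorescence near 667 nm with spot signal-to-noise ratio.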 The note with it: small-molecule microarray, higher = more signal.
The subject of assay [18] is Noggin (protein binding on small-molecule microarray). The assay is described as follows: small molecules binding Noggin protein – biochemical, 635/667 nm fluorescence, primary screen (AID 1095).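 Also: score merges 667 nm feature fluorescence with signal to noise over triplicate slides.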 The note with it: 635 nm fluorescence, higher = more signal.
Assay [19] addresses Neurogenic locus notch homolog protein 3 (Homo sapiens) (UniProt Q9UM47). The assay is described as follows: small molecules binding NOTCH3 protein – biochemical, 635/667 nm fluorescence, primary screen (AID 1096). Conditions: small-molecule microarray, 635 nm fluorescence, higher = more signal.
Assay [20] can be described thus: probe aEGFR binding to arrayed compounds – biochemical, biotinylated probe, 635/667 nm fluorescence, primary screen (AID 1097).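 Also: probe is a biotinylated anti-EGFR antibody binding compounds printed on slides; score combines fluorescence near 667 nm and signal to noise of each spot.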 Conditions: small-molecule microarray, higher = more signal.

Neurogenic locus notch homolog protein 2 (Homo sapiens), sequence (Q04721 whole entry, looked up, canonical isoform): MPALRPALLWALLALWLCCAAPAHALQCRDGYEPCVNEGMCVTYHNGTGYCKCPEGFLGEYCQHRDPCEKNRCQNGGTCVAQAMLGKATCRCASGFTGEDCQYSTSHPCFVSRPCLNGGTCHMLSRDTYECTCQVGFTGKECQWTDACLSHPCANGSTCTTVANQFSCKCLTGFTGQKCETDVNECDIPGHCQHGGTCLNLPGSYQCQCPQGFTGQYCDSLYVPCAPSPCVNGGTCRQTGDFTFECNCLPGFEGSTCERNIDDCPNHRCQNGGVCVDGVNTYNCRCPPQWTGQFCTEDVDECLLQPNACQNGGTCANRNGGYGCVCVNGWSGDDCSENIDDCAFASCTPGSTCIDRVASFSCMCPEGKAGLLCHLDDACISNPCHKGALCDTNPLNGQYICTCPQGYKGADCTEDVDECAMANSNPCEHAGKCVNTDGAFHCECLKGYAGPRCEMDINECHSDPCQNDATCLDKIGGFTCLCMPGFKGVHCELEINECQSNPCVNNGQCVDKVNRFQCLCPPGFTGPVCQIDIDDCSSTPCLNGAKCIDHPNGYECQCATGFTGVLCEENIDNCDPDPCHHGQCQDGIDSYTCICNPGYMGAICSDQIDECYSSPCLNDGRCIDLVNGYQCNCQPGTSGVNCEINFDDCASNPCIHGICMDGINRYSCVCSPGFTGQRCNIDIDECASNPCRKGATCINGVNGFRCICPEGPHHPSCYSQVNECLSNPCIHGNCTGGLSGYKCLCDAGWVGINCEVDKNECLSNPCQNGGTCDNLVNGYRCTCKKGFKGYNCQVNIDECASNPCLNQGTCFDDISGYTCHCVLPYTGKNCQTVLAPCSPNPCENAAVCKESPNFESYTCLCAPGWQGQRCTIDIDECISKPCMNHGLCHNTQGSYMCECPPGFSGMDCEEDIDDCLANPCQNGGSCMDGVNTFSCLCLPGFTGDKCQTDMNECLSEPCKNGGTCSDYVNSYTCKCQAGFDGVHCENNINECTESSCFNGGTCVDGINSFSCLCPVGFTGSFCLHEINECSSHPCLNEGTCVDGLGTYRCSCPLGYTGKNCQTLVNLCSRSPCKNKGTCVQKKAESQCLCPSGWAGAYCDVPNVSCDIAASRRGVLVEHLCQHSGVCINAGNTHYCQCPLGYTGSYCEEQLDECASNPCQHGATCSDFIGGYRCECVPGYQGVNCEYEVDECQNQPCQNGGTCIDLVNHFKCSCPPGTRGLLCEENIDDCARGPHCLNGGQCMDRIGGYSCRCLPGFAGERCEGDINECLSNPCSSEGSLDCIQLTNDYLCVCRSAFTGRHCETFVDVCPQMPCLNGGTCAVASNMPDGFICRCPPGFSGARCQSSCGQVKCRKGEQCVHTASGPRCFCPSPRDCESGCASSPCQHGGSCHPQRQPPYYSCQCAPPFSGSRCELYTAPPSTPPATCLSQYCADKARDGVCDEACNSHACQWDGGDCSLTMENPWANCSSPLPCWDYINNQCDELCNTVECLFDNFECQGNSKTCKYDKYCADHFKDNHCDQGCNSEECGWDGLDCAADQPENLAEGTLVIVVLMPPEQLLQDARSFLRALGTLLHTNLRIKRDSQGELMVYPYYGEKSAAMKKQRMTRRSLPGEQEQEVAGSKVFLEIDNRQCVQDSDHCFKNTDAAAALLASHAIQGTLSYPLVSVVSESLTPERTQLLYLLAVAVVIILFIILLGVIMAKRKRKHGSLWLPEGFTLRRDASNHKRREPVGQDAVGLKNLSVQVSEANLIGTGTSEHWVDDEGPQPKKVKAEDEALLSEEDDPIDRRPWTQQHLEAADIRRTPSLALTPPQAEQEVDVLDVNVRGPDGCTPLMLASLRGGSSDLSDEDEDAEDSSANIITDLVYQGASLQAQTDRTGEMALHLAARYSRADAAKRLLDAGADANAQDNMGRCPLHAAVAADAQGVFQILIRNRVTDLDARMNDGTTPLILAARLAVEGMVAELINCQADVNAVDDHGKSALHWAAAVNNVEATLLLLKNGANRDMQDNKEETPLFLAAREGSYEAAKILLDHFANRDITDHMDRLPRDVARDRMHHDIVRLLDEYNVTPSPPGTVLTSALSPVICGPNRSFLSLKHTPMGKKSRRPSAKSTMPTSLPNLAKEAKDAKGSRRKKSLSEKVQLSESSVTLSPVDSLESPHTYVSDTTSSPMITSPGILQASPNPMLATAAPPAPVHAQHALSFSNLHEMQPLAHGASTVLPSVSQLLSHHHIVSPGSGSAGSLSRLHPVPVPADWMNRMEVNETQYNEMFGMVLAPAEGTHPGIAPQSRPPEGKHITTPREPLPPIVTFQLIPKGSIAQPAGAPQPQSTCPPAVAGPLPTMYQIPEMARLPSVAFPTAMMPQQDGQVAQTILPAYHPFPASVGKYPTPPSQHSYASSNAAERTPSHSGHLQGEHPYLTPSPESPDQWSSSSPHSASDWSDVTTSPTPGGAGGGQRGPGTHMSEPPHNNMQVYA
Torsin-1A-interacting protein 2 (Homo sapiens), sequence (Q8NFQ8 whole entry, looked up): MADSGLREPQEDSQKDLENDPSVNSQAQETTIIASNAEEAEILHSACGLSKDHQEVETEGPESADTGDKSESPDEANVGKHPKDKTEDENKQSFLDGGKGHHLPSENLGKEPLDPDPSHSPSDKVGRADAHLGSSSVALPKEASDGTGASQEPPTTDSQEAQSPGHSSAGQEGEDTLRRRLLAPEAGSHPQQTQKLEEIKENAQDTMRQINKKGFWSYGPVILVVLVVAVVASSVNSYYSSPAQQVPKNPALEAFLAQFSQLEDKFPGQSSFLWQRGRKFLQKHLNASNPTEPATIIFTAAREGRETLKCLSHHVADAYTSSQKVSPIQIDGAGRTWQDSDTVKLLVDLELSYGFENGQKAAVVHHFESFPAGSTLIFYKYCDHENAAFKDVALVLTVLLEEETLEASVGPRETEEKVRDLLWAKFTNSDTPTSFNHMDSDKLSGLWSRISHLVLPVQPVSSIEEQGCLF
Pro-neuregulin-1, membrane-bound isoform (Homo sapiens), sequence (Q02297 whole entry, looked up, the tested form may be a part, canonical isoform): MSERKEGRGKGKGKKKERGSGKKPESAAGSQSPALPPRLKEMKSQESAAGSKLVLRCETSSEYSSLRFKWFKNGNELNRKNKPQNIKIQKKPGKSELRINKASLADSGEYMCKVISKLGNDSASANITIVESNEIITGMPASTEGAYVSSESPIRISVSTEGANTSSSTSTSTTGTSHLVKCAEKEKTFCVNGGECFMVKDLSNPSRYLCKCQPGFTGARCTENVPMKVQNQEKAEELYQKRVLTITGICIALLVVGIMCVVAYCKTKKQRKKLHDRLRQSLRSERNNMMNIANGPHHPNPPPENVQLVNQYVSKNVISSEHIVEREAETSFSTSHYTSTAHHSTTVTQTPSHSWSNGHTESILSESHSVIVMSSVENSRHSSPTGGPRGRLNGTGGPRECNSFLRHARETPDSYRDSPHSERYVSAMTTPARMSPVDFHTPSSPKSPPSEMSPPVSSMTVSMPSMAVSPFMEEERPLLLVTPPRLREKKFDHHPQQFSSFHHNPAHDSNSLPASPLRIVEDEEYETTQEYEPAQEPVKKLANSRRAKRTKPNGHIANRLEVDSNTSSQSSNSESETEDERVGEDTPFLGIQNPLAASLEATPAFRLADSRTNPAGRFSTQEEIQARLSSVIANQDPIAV

As to `[N-]=[N+]=NCc1ccccc1[C@H]1OC(c2ccc(OCCCO)cc2)=N[C@@]1(Cc1ccccc1)C(=O)NCCN1CCOCC1`, the composite z-score was -0.714 in assay [1]; 0.614 in [2]; -0.0627 in assay [3]; 1.09 in [4]; 1.49 in [5]; 1.34 in assay [6]. The composite z-score in assay [7] was 1.23; in assay [9], 0.213; in assay [10], -0.0994; in assay [11] it was 1.53; in assay [15], 3.34; in assay [17] it was 0.443. The figures for the composite z-score in [18], in assay [19] and in assay [20] were 0.52, 1.09 and -0.0329, respectively. Also, the z-score in [8] is -0.731 (inactive); in assay [12], -1.07 (inactive); in assay [13], -0.864 (inactive); in [14], -0.31 (inactive); in assay [16], 1.12 (inactive).

As for `CN(C)C(=O)[C@]1(CCS(=O)(=O)c2ccccc2)N=C(c2ccc(OCCCO)cc2)O[C@@H]1c1ccccc1`, the composite z-score in [1] was determined as 0.227; in [2] it was 0.398; in [3], 0.0759; in assay [4], 0.88; in [5], 1.58; in assay [6], 1.76. Moreover, the composite z-score in assay [7] is 1.35; in assay [9], 0.968; in assay [10], -0.236; in assay [11], 1.42; in assay [15], 3.57; in [17], 0.0943. Moreover, the composite z-score in [18] turned out to be 0.577; in assay [19], 1.01; in [20] it was 0.127. Besides, the z-score in assay [8] is -1.74 (inactive); in assay [12] it was -0.897 (inactive); in [13] it was -0.804 (inactive); in assay [14], 4.54 (inactive); in assay [16] it was 0.29 (inactive).

With `C=C(COC)C(=O)CC[C@@H](OC(=O)c1cccnc1)c1ccccc1OCCO`, the composite z-score was 0.403 in assay [1]; 1.66 in [2]; -0.122 in assay [3]; 0.276 in [4]; -0.427 in assay [5]; 0.754 in assay [6]. Besides, the composite z-score in assay [7] was 0.655; in assay [9], 0.327; in [10], 0.0176; in assay [11] it was 0.409; in assay [15], -0.135; in assay [17], 0.0789. Also, the composite z-score in [18] is 0.879; in [19] it was -0.302; in [20], -0.0828. For the same compound, the z-score was 0.0248 (inactive) in assay [8]; -0.587 (inactive) in assay [12]; -1.7 (inactive) in assay [13]; -0.369 (inactive) in assay [14]; 0.0506 (inactive) in assay [16].

On to `Cc1ccc(S[C@]2(C(=O)NCc3ccccc3)CC(=O)N(Cc3cc(C(F)(F)F)cc(C(F)(F)F)c3)[C@@H]2c2ccc(CO)cc2I)cc1`, for which the composite z-score in [1] was 0.436; in [2], -0.3; in assay [3] it was -0.0767; in assay [4], -1.03; in assay [5], -1.44; in assay [6], 1.11. In addition, the composite z-score was 0.623 in [7]; -0.292 in assay [9]; -0.132 in [10]; -0.455 in [11]; 0.742 in assay [15]; 0.01 in assay [17]. For the same compound, the composite z-score was -1.71 in assay [18], -1.93 in [19] and -0.3 in assay [20]. Besides, the z-score in assay [8] was -0.452 (inactive); in assay [12], 0.269 (inactive); in assay [13], -2.56 (inactive); in assay [14], 0.49 (inactive); in assay [16], -0.607 (inactive).

Take `NC(=O)N1C(=O)C2C(C1=O)C1C=C(CCCO)C2C(C2CC2)N1Cc1cccc(OC(F)(F)F)c1` (stereo not given): the composite z-score in assay [1] is -0.284; in assay [2] it was 0.497; in assay [3], -0.139; in [4] it was -0.238; in assay [5], -0.22; in [6] it was 1.95. The composite z-score in [7] was 1.3; in assay [9] it was -0.108; in assay [10], -0.122; in [11] it was 0.639; in assay [15], 2.63; in [17], -0.249. The results for the composite z-score in assay [18], in [19] and in assay [20] were -0.0319, -0.538 and -0.184, respectively. For the same compound, the z-score was 0.0154 (inactive) in [8]; -0.897 (inactive) in [12]; -0.497 (inactive) in assay [13]; -1.47 (inactive) in assay [14]; -0.284 (inactive) in assay [16].
